In PubChem BioAssay AID463173 (ICCB-Longwood Screening Facility, Harvard Medical School, 2010):
The campaign covered roughly 52,000 compounds. About 4,300 (8.3%) were called active. What follows is part of a selection rich in actives, with near analogues and random picks from the rest. A number with no mark means an inactive call. No stated cut-off is given here; in the data, active means survival mostly below about 52% (no sharp cut-off); inactive means mostly above about 56%.

Each molecule was assayed on DeltatarO mutant (assay: growth inhibition of S. aureus wild type versus tarO mutant, primary screen, teichoic acid synthesis inhibitors, RN4220, OD600 (AID 463173)). Conditions: OD600, 18 h, active compounds read low, screened at 18.75 µg/mL (by protocol).

First: Cc1ccc(NC(=O)Cn2nc(-c3ccncc3)ccc2=O)cc1Cl
Second: Cc1nn(CC(=O)NCc2ccccc2Br)c(=O)c2cc3occc3n12
The survival of the first is lower: 120% for the first, 132% for the second.

Compared with `Cc1cc(C)c(/C=C/c2onc(C)c2S(=O)(=O)N2CCC(C(=O)NCCc3ccccc3)CC2)c(C)c1`, `Cc1nn(S(=O)(=O)c2ccccc2)c(C)c1S(=O)(=O)N1CCC(C)CC1` is lower in survival: 94% for the first, 72% for the second.

Compared with `Cc1ccc(-n2nc3c(=O)n(CCCC(=O)NCc4ccccc4C)nc(C)c3c2C)cc1`, `Cc1ccc(N2C(=O)CSC23C(=O)N(CC(=O)NCCc2ccccc2)c2ccccc23)cc1C` (stereo unspecified) is lower in survival: 120% for the first, 95% for the second.

Going from `COC(=O)c1nc(C(=O)OC)c(C(=O)OC)nc1C(=O)OC` to `CCOC(=O)Cc1c(C(=O)OCC)nnc2c(-c3ccccc3)c(C)nn12`, the survival falls from 95% to 75%.

First: COc1ccc(Cl)cc1C(=O)Nc1sc2c(c1C(=O)OC(C)C)CCCC2
Second: COc1cccc(N2CC(NC(=O)c3cccc(OC)c3OC)CC2=O)c1 (stereo unspecified)
The survival of the first is lower: 61% for the first, 115% for the second.

Compared with `CN(C)c1ccc(CNC(=O)c2ccccc2NC(=O)c2nsc3ccccc23)cc1`, `CC(C)c1ccc(Nc2cc(C(=O)NCCc3ccccc3)c3ccccc3n2)cc1` is higher in survival: 73% for the first, 81% for the second.

Going from `COc1ccccc1NC(=O)C1=C(C)Nc2nc(CCCO)nn2C1c1cccc(O)c1` (stereo unspecified) to `COc1cc(C2C(C(=O)Nc3ccc(C)cc3C)=C(C)Nc3nc(SCc4ccccc4)nn32)cc(OC)c1OC` (stereo unspecified), the survival falls from 144% to 64%.

First: CCN1CC=C2C(C#N)=C(N)C(C#N)(C#N)C(c3ccc(OC)c4ccccc34)C2C1 (stereo unspecified)
Second: CCCN1CC=C2C(C#N)=C(N)C(C#N)(C#N)C(c3cccc(OC)c3)C2C1 (stereo unspecified)
The survival of the first is higher: 108% for the first, 95% for the second.

First: CC1CCN(S(=O)(=O)c2ccc3c(c2)CCN3)CC1
Second: COc1ccc(S(=O)(=O)n2nc(C)c(S(=O)(=O)N3CCC(C)CC3)c2C)cc1OC
The survival of the first is higher: 102% for the first, 70% for the second.

Going from `O=C(O)C1C(c2ccccc2)C(C(=O)N2CCCCC2)C1c1ccccc1` (stereo unspecified) to `Cc1nn(C(=O)c2ccccc2F)c(C)c1S(=O)(=O)N1CCCCCC1`, the survival falls from 101% to 83%.

Going from `Brc1ccccc1-n1ncc2c1ncn1nc(Cc3ccccc3)nc21` to `Fc1ccc(C(NCCc2ccccc2)c2nnc(-c3ccccc3Cl)o2)cc1` (stereo unspecified), the survival rises from 74% to 104%.

Compared with `CC(C)(C)OC(=O)N1CCC(c2nnc(SCc3ccccc3F)o2)CC1`, `CC(C)(C)OC(=O)N1CCC(c2nnc(SCc3ccccc3)o2)CC1` is higher in survival: 57% for the first, 96% for the second.

Going from `Clc1ccccc1CSc1nnc(C2CCNCC2)o1` to `Clc1cccc(CSc2nnc(C3CCNCC3)o2)c1`, the survival rises from 89% to 104%.

First: CCN(C(=O)c1cnc(N2CCOCC2)c2ccccc12)c1cc(C)ccc1C
Second: CCOc1ccc(C(C)C)cc1S(=O)(=O)Nc1cccc(-c2ccc(N3CCOCC3)nn2)c1
The survival of the first is higher: 94% for the first, 87% for the second.

Going from `O=C(c1ccccc1)c1ccc2nc(Nc3cc(Cl)ccc3O)c3nncn3c2c1` to `Fc1ccc(C(Nc2ccccc2Cl)c2nnc(-c3ccccc3Cl)o2)cc1` (stereo unspecified), the survival falls from 118% to 83%.

Going from `COc1ccc(NC(=O)CSc2oc(-c3ccc(C)cc3)nc2S(=O)(=O)c2ccc(C)cc2)c(OC)c1` to `COc1ccc(CCNC(c2ccc(F)cc2)c2nnc(-c3ccccc3Cl)o2)cc1OC` (stereo unspecified), the survival falls from 60% to 57%.

First: CCCCn1cc(S(=O)(=O)c2ccc(C)c(C)c2)c(=O)c2cc(F)c(N3CCN(C)CC3)cc21
Second: COc1cccc(N2CCN(Cc3cc(=O)oc4cc(C)ccc34)CC2)c1
The survival of the first is higher: 101% for the first, 70% for the second.

Going from `COC(=O)c1ccccc1NC(=O)[C@H]1O[C@@H]2OC(C)(C)O[C@@H]2[C@H]2OC(C)(C)O[C@H]21` to `Cc1nc2nc(NC(=O)c3ccc(C(C)(C)C)cc3)[nH]n2c(=O)c1Cl`, the survival rises from 95% to 98%.

Compared with `COc1ccc(CN2CCN(Cc3cc(=O)oc4cc(C)ccc34)CC2)c(OC)c1OC`, `Cc1ccc2c(CN3CCN(Cc4ccccc4Cl)CC3)cc(=O)oc2c1` is lower in survival: 101% for the first, 43% for the second.

First: Cc1ccc2c(CN3CCN(C(=O)c4ccc(Br)cc4)CC3)cc(=O)oc2c1
Second: CCCCC(CC)CNC(=O)c1ccc2c(=O)n(Cc3ccc(OC)cc3)c(=O)[nH]c2c1 (stereo unspecified)
The survival of the first is lower: 51% for the first, 84% for the second.

Compared with `O=c1[nH]c2cc3c(cc2cc1C(c1nnnn1C1CCCC1)N1CCc2ccccc21)OCCO3` (stereo unspecified), `NC(=O)CN(C1CCCCC1)S(=O)(=O)c1ccc(Br)cc1` is higher in survival: 64% for the first, 96% for the second.

Compared with `Fc1ccc(NCc2ccccc2-c2nnc(-c3ccccc3Cl)o2)cc1`, `Cc1nn(S(=O)(=O)c2ccc(F)cc2)c(C)c1S(=O)(=O)N1CCCCC1` is lower in survival: 88% for the first, 72% for the second.

Going from `COc1ccc(S(=O)(=O)n2nc(C)c(S(=O)(=O)N3CCCCCC3)c2C)cc1C` to `Cc1nn(C(=O)c2cccc([N+](=O)[O-])c2C)c(C)c1S(=O)(=O)N1CCOCC1`, the survival falls from 81% to 76%.

In the case of `CCCOc1ccc(C2C3CN(CC)CC=C3C(C#N)=C(N)C2(C#N)C#N)cc1OC` (stereo unspecified), the survival is reported as 0% (active).
`CC(C)(C)OC(=O)N1CCC(c2nnc(SCc3ccccc3Cl)o2)CC1` was tested, and the survival was -1% (active).
For `CC(C)(C)OC(=O)N1CCC(c2nnc(SCc3cccc(Cl)c3)o2)CC1`, the survival was 1% (active).
For `Cc1ccc2c(CN3CCN(C(=O)c4ccc(F)cc4)CC3)cc(=O)oc2c1`, the survival was 33% (active).
For `COc1ccccc1C(=O)N1CCN(Cc2cc(=O)oc3cc(C)ccc23)CC1`, the survival was 38% (active).
`Cc1ccc(CCNC(c2ccc(F)cc2)c2nnc(-c3ccccc3Cl)o2)cc1` (stereo unspecified) was tested, and the survival was -8% (active).
For `Fc1ccc(C(NCCc2ccc(Cl)cc2)c2nnc(-c3ccccc3Cl)o2)cc1` (stereo unspecified), the survival was 26% (active).
With `COc1ccc(S(=O)(=O)n2nc(C)c(S(=O)(=O)N3CCCCCC3)c2C)cc1OC` the survival was 6% (active).
`Cc1nn(S(=O)(=O)c2ccc(F)cc2)c(C)c1S(=O)(=O)N1CCC(C)CC1` was tested, and the survival was -1% (active).
In the case of `Cc1nn(C(=O)c2cccc([N+](=O)[O-])c2C)c(C)c1S(=O)(=O)N1CCCCCC1`, the survival is reported as -2% (active).
